Laboratory results published in PubChem BioAssay (NCATS).
Results filed as inconclusive are left out. The source made the active and inactive calls. The call rests on the fitted dose curve; in most records, active means well fitted cell-killing curve with a large enough effect; inconclusive means small, poorly fitted or top-dose-only effect, or effect the other way; inactive means flat fitted curve, though single readings scatter.

Legend:
Assay in all cases: Primary qHTS to identify gynecologic anti-cancer compounds using libraries of approved drugs and bioactive compounds (AID 1345084); further: nearly all actives have a fitted effect of over 55% in size
Settings in all cases: Gynecologic cancer cell panel viability, ATPlite luminescence, 48 h; series mostly up to 57.5 µM
[1] = system: JEG-3
How it was run: (§1)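 Cell viability after 48 h drug treatment, ATPlite luminescence readout; five doses.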

[2] = system: OV90
How it was run: as §1

[3] = system: PA-1
How it was run: as §1

[4] = system: Tov-21-G
How it was run: as §1

[5] = system: Tov112D
How it was run: as §1
On the % scale 0 is the no-effect control and ±100 the full control effect; potency means the concentration at half of the fitted maximal effect.

Cc1ccccc1CN1C2=NCCN2C(=O)C2=C1CCN(Cc1ccccc1)C2
inactive: Potency [1] | Potency [2] | Potency [3] | Potency [4] | Potency [5]

C/C1=C\CC[C@H](C)CCO[C@@H]2O[C@H](CO[C@@H]3OC[C@](O)(COC1=O)[C@H]3O)[C@@H](O)[C@H](O)[C@H]2O
inactive: Potency [1] | Potency [2] | Potency [3] | Potency [4] | Potency [5]

O=C(Nc1ccccc1)N1CCN(Cc2ccc3ccccc3n2)CC1
inactive: Potency [1] | Potency [2] | Potency [3] | Potency [4] | Potency [5]

COc1nc2sc(C(=O)NC3CC3)c(N)c2c(C)c1Cl
inactive: Potency [1] | Potency [2] | Potency [3] | Potency [4] | Potency [5]

C[C@@H]1O[C@@H](O[C@@H]2[C@@H](O)[C@H](O[C@H]3CC[C@@]4(C)C(CC[C@]5(C)C4CC=C4[C@@H]6CC(C)(C)CC[C@]6(C(=O)O[C@@H]6O[C@H](CO)[C@@H](O)[C@H](O)[C@H]6O)CC[C@]45C)C3(C)C)O[C@H](C(=O)O)[C@H]2O)[C@H](O)[C@H](O)[C@H]1O (stereo not given in full)
inactive: activity change, negative = cytotoxicity [1] 4.87% [at 11.6 µM] | activity change, negative = cytotoxicity [2] 3.49% [at 11.6 µM] | activity change, negative = cytotoxicity [3] 2.04% [at 11.6 µM] | activity change, negative = cytotoxicity [4] 1.47% [at 11.6 µM] | activity change, negative = cytotoxicity [5] 5.96% [at 11.6 µM]

C[C@H](C/C=C/C(C)(C)O)[C@H]1CC[C@@]2(C)[C@@H]3[C@@H](O[C@@H]4O[C@H](CO)[C@@H](O)[C@H](O)[C@H]4O)C=C4C(CC[C@H](O)C4(C)C)[C@]3(C=O)CC[C@]12C (stereo not given in full)
inactive: Potency [1] | Potency [2] | Potency [3] | Potency [4] | Potency [5]

O=C1OCC(c2ccccc2)=C1Cc1ccccc1
inactive: Potency [1] | Potency [2] | Potency [3] | Potency [4] | Potency [5]

C=C(C(=O)O)[C@@H]1CC[C@@]2(C)CC[C@H](O)[C@@]2(C(C)=O)C1
inactive: Potency [1] | Potency [2] | Potency [3] | Potency [4] | Potency [5]

Cc1cc(C)c(CNC(=O)c2cc(-c3ccc(CN4CCOCC4)cc3)cc3c2cnn3C2CCCC2)c(=O)[nH]1
inactive: Potency [1] | Potency [2] | Potency [3] | Potency [4] | Potency [5]

CC(C)(C)CCN1C[C@@H]2C(CNC(=O)c3cc(Cl)cc(Cl)c3)[C@@H]2C1 (stereo not given in full)
inactive: Potency [1] | Potency [2] | Potency [3] | Potency [4] | Potency [5]

C=CC(=O)Nc1cc(Nc2ncc(Cl)c(-c3c[nH]c4ccccc34)n2)c(OC)cc1N(C)CCN(C)C
active: Potency [1] 12.6 µM | Potency [2] 3.98 µM | Potency [3] 6.31 µM | Potency [4] 15.8 µM | Potency [5] 15.8 µM

Cc1cccc(C)c1OCc1cc(C(=O)N2CCC(c3ccncc3)CC2)no1
inactive: Potency [1] | Potency [2] | Potency [3] | Potency [4] | Potency [5]

NCc1c[nH]c(=S)n1[C@@H]1CCc2c(F)cc(F)cc2C1
inactive: Potency [1] | Potency [2] | Potency [3] | Potency [4] | Potency [5]

Cc1cc(O)cc(O[C@@H]2O[C@H](CO)[C@@H](O)[C@H](O)[C@H]2O)c1
inactive: Potency [1] | Potency [2] | Potency [3] | Potency [4] | Potency [5]

CC(=O)OC1CC2C3(C)CCC(OC(=O)CC(=O)O)C(C)(C)C3CCC2(C)C2(C)CCC(C3(C)CCC(=O)O3)C12 (stereo not given)
inactive: Potency [1] | Potency [2] | Potency [3] | Potency [4] | Potency [5]
